Experimental data from PubChem BioAssay AID1007 (NMMLSC, 2008).
The campaign covered roughly 190,000 compounds. About 80 (0.04%) were called active. Cut-off read from the data, not from the text of the source: active = inhibition above about 40%. The list is a sample of the results.

biological target: Bcl-2-like protein 1 (Homo sapiens) (UniProt Q07817); assay: Bcl-XL/Bim peptide interaction blockers – biochemical, multiplexed, bead flow cytometry, human Bcl-XL, primary screen (AID 1007); settings: Bim peptide-Bcl-XL binding, fluorescence, at 10 µM, active compounds read high
Sequence (Q07817 whole entry, looked up): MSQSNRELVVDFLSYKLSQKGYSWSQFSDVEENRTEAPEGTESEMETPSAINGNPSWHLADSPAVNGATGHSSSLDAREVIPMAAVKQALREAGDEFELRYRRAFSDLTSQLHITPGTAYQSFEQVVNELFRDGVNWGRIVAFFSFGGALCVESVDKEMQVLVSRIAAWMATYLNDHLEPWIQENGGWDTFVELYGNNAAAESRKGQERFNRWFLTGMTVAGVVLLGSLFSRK

inhibition, inactive:
Cc1cc(C)c[n+](-c2nc3ccccc3nc2[N-]S(=O)(=O)c2cccs2)c1 -3%
O=C(Nc1cccc(C(F)(F)F)c1)c1ccc(N2CCNCC2)c([N+](=O)[O-])c1 0%
O=C(NCc1cccs1)C1CCN(S(=O)(=O)c2ccc(Cl)cc2)CC1 0%
CCN(CC(=O)NC(=O)NCc1ccccc1)Cc1nc2ccccc2c(=O)[nH]1 1%
C/C(=N/OC(=O)c1c(-c2c(F)cccc2Cl)noc1C)c1cnccn1 -3%
Cc1ccc(-c2nn(-c3cccc(F)c3)cc2CNCCc2ccncc2)o1 -2%
O=C(CSc1ccccc1F)NC1CCS(=O)(=O)C1 (stereo unspecified) 0%
O=C1COc2ccc(C(=O)COC(=O)c3cccnc3Cl)cc2N1 -3%
O=C(CCS(=O)(=O)Cc1ccccc1)Nc1ccc2c(c1)OCCO2 0%
NC1=NC2(CCCCC2)N(c2ccc(F)cc2F)C(N)=N1 -6%
COc1ccc2ccccc2c1CNc1nnnn1C 1%
CC(C)(C)NC(=O)COC(=O)c1cc(Br)ccc1Cl -9%
O=C(OCC(=O)N1CCOCC1)c1ccc(N2CCOCC2)c([N+](=O)[O-])c1 1%
Cc1nc(-c2ccc(Cl)cc2)sc1C(=O)CBr 0%
Cc1cccc(NC(=O)c2cccc(C(F)(F)F)c2)c1 -3%
CC[N+]1(CC)CC2=Cc3ccccc3CC2C1 (stereo unspecified) -4%
CNC(=O)NC(=O)C(OC(=O)c1cccc(S(=O)(=O)N2CCCCC2)c1)c1ccccc1 (stereo unspecified) -4%
CCCn1c(NC(=O)C23CC4CC(CC(O)(C4)C2)C3)nc2ccccc21 -2%
Cc1cc(C)n(CCNCc2c(C(=O)N3C[C@@H](C)O[C@@H](C)C3)nc3ccc(Cl)cn23)n1 -1%
O=C(N/N=C/c1ccccc1O)/C(=C/c1ccccc1)CCO -10%
CCOc1ccc(CCN2C(=O)c3cccnc3C2=O)cc1OCC 0%
CC(=O)c1c(Nc2ccccc2)sc(C(=O)c2ccccc2)c1C -6%
COc1ccc2nc(Nc3nc(-c4ccncc4)cs3)sc2c1 -1%
Cc1ccc(-c2c(C)n([O-])c3c([n+]2=O)CCC3)cc1 -3%
O=C(CO/N=C/c1ccccc1OC(F)F)NC1CCCC1 1%
Cc1ccccc1N(C(=O)Cc1cccs1)C(C(=O)NC1CCCCC1)c1cn(C)nc1C (stereo unspecified) -5%
Cc1cc(NC(=O)CSc2nccn2-c2ccc([N+](=O)[O-])cc2)no1 -15%
Cc1nnc(SCC(=O)NNC(=O)c2ccc(Cl)cc2)n1CC1CCCO1 (stereo unspecified) -6%
Cc1ccc(N(C(=O)Cc2cccs2)C(C(=O)NCC2CCCO2)c2ccncc2)cc1 (stereo unspecified) 2%
Cc1cccc(N2CCN(c3ccc(C(N)=O)cc3[N+](=O)[O-])CC2)c1C 0%
CCOc1ncccc1C(=O)N(CC)CC(=O)Nc1ccc(NC(C)=O)cc1 -9%
CN(c1ccccc1)S(=O)(=O)c1cc(C(=O)Nc2nc3ccccc3[nH]2)ccc1Cl 8%
COC(=O)CN1C(=S)N(c2ccccc2)C(=O)C1CC(=O)Nc1ccc(Cl)cc1 (stereo unspecified) -5%
N#C/C(=C(/O)COC(=O)COc1ccc(Cl)cc1)c1nc2ccccc2[nH]1 -11%
COCCCNC(=S)NCCNc1nc2cc(C)c(C)cc2cc1C#N -1%
S=C(NCC1CCCO1)N1CCN(c2ccc(Cl)c(Cl)c2)CC1 (stereo unspecified) -1%
CCn1cnc2scc(-c3ccc(C)c(C)c3)c2c1=O 0%
CC(C)Oc1ccc(CCc2nnc(SCC(=O)O)n2-c2ccccc2)cc1 -5%
COc1ccccc1OCC(=O)OCn1c(SC)nnc(C)c1=O -7%
N=C1/C(=C/c2cccn2-c2cccc([N+](=O)[O-])c2)C(=O)N=C2SC=CN12 -5%
Cc1c(C(=O)NCCN2C(=O)S/C(=C\c3cccs3)C2=O)cccc1[N+](=O)[O-] -6%
CCCn1nc(NS(=O)(=O)c2ccccc2)c2cc3cc(C)ccc3nc21 0%
Cc1ccc(NC(=O)CSc2nc(CSc3ccc(C)cc3)cc(=O)[nH]2)cc1 -1%
CN(C)C(CNC(=O)Cc1ccc([N+](=O)[O-])cc1)c1ccccc1 (stereo unspecified) -1%
S=c1[nH]nc(-c2cccs2)n1/N=C/c1cccs1 1%
FC(F)(F)c1cccc(Cc2noc(CN3CCC(N4CCCCC4)CC3)n2)c1 0%
COc1ccc(C/C(C)=N/NC(=O)c2ccncc2)cc1 -3%
Cc1ccc(N(C(=O)c2ccc(S(=O)(=O)N(C)C)cc2)C2C=CS(=O)(=O)C2)cc1 (stereo unspecified) 0%
Cc1ccc(C(=O)/C=C/Nc2ccc(S(=O)(=O)Nc3onc(C)c3C)cc2)cc1 -1%
O=C(CNCc1ccc(Cl)cc1)Nc1cccc(C(=O)O)c1 -5%
CNS(=O)(=O)c1ccc(NC(=O)C2CC(=O)N(c3ccc(Cl)cc3)C2)cc1 (stereo unspecified) -2%
CC(=O)Nc1ccc(NC(=O)C(C)n2c3ccccc3c3nc(=O)cc(C)n32)cc1 (stereo unspecified) 0%
O=C(O)c1cccc(NC(=S)N/N=C/c2c[nH]c3ccccc23)c1 -4%
CCOC(=O)CN1C(=O)N[C@@H](c2ccc(Br)cc2)C(C(C)=O)=C1C -2%
COc1ccc(C(C(=O)NC2CCCCC2)N(C(=O)Cc2c[nH]c3ccccc23)c2ccccc2)cc1OC (stereo unspecified) 10%
COc1cc(CN(C)Cc2nc3cc(C(F)(F)F)ccc3c(=O)[nH]2)ccc1OC(F)F 0%
COCCN(CCOC)S(=O)(=O)c1ccc(/C(O)=C(\C#N)c2nc3ccccc3[nH]2)cc1 -3%
O=C(NCc1ccccc1Cl)C1CCCO1 (stereo unspecified) 2%
O=C(O)c1ccccc1-c1ccccc1C(=O)NCc1cccnc1 -2%
Cc1ccccc1-n1nc(SCC(=O)O)sc1=S 2%
COc1ccc(-c2[nH]ncc2CN(C)Cc2cc(C)[nH]n2)c(F)c1 -3%
CCOCCCNC(=S)N1CCC(NC(=O)C2CCCCC2)CC1 -3%
CNC(=S)N/N=C/c1cn(Cc2ccc(C)cc2)c2ccccc12 -5%
COc1ccc(C(=O)C2CCCN(C(=O)c3cc4nc(C)cc(C)n4n3)C2)cc1F (stereo unspecified) -2%
CC(C)NC(=O)C(=O)NCCCOC(C)C -6%
NC(=S)N/N=C/c1coc2cc(Cl)ccc2c1=O -5%
Cc1ccc(Nc2nnc(SCC(=O)c3cc4ccccc4o3)s2)cc1C -20%
COc1cc(NC(=S)N2CCCC(C)C2)c(OC)cc1Cl (stereo unspecified) -7%
CC(C)COP(=O)(c1ccc(N(C)C)cc1)C(Nc1ccccc1)c1cccnc1 (stereo unspecified) -15%
CC1CC(=S)Nc2ccccc2N1Cc1ccccc1 (stereo unspecified) -6%
CSc1ccccc1NC(=O)Cc1ccc(Br)cc1 -4%
CCCN(CC(=O)Nc1ccccc1C)C(=O)c1cc(=O)[nH]c2ccccc12 2%
Cc1cc(=O)oc2c1c(C)nn2-c1ccc(Cl)cc1 1%
COc1ccc(C(C)=O)cc1CSc1nc2nc(C)cc(C)n2n1 -2%
Cc1nc(S(=O)(=O)c2ccc(Br)cc2)nc2c1CCC2 0%
COc1cc(C(=O)N2C(=O)c3cccc(N)c3C2=O)cc(OC)c1OC -2%
Cc1ccc(C)c(OCC(=O)N2CCN(C(=O)c3ccco3)CC2)c1 -8%
COc1cc(C(=O)Nc2cc(C(F)(F)F)ccc2N2CCOCC2)ccc1O -6%
CCCn1nc(Oc2nc(NC(C)C)nc(N(C)C)n2)ccc1=O -2%
NS(=O)(=O)c1ccc(NC(=O)/C=C/c2ccccc2Cl)cc1 1%
NNC(=O)COc1ccc(C2SCCS2)cc1 0%
COc1ccc(-n2nnnc2SCC(=O)NCc2cccs2)cc1 1%
Cn1c(-c2ccc(F)cc2)cnc1SCC(=O)NNC(=O)Cc1ccccc1 0%
Cc1ccc(CC(=O)Nc2cccc(C#N)c2)cc1 -4%
C[C@H](NC(=O)c1ccccc1Cl)C(=O)OCCOc1cccc(Cl)c1 -14%
Cn1nnnc1NCc1ccc(Cl)c(Cl)c1 0%
COc1ccc(CNC(=O)C2CCN(S(C)(=O)=O)CC2)cc1 -3%
CC(Nc1ccccc1)c1cccnc1 (stereo unspecified) -2%
CCOC(=O)NC(=O)CSc1nnc(SCCC(=O)O)s1 -10%
O=C(Nc1ccccc1-c1ccccc1)c1cccs1 -3%
CC(C)(C)c1ccc(C(=O)NCc2nnc(SCC(=O)N3CCCc4ccccc43)n2-c2ccccc2)cc1 -8%
Cc1ccc(O)c(-c2cc(C(=O)NCc3ccccc3)[nH]n2)c1 -3%
C/C(N)=C(/C#N)C(=O)COC(=O)c1cc(-c2cccc(Br)c2)nc2ccccc12 -1%
CCOC(=O)N1CCN(C(=O)c2ccccc2N(Cc2ccccc2)S(=O)(=O)c2ccc(OC)cc2)CC1 0%
Cc1ccc(S(=O)(=O)/N=S(\C)C(C)C)cc1 (stereo unspecified) -3%
COc1ccccc1CNC(=O)CNC(=O)c1cn(-c2ccccc2OC)c(=O)c2ccccc12 -2%
CC(=O)OC(COc1ccc(F)cc1)Cn1cnc2ccccc21 (stereo unspecified) -4%
O=C(Nc1ccc(F)c([N+](=O)[O-])c1)C1CC(=O)N(Cc2ccccc2)C1 (stereo unspecified) 0%
Cc1ccnc2nc(C(=O)OCC(=O)N(CC(C)C)CC(C)C)nn12 -7%
Cc1ccc(OCC(=O)Nc2ccccc2Sc2ccc(Cl)cc2)c([N+](=O)[O-])n1 0%
O=C1N/C(=N\N=C\c2ccco2)SC1Cc1ccc(F)cc1 (stereo unspecified) -4%
CCNC(=O)NC(=O)C(C)OC(=O)C1CCN(S(=O)(=O)c2ccccc2F)CC1 (stereo unspecified) -2%
CN1CCN(/N=C2/C(=O)Nc3ccc([N+](=O)[O-])cc32)CC1 0%
COc1ccc(CN2CCC(c3nc4ccc(Cl)cc4[nH]3)CC2)cc1 0%
CC(=O)Nc1ccc(S(=O)(=O)N(C)c2ccc(OCC(=O)OCC(=O)N3CCCCC3)cc2)cc1 -3%
Cc1cc(C)cc(NC(=O)COC(=O)c2cc(C)oc2C)c1 -4%
O=C(CN1CCN(C/C=C/c2ccccc2)CC1)Nc1ccc(F)cc1F -1%
CN=C(c1ccccc1)c1c(C)cccc1C -9%
COc1cccc(OCCCN2CCCCCC2)c1 -1%
Cc1cc(O)ccc1NC1=CC(=O)CC(C)(C)C1 0%
C#CCNC(=O)C1=C[C@@H](c2ccccc2)[C@H](CCCO)[C@@H](OCC)O1 -1%
